From PubChem BioAssay AID1159580 (chemical genetic matrix, 2015)
The whole screen tested about 5,500 compounds, of which about 2,000 (36%) were called active. About 18% were inconclusive and are not listed. Cut-off read from the data, not from the text of the source: active = normalized growth mostly below about 0.91 (no sharp cut-off); inconclusive = no clear call, values can overlap the other calls; inactive = mostly above about 0.92. The list shows a part of the results.

Assay: chemical genetic growth profiling, strain panel (AID 1159580);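 note: tested at 20 µM; growth read once vehicle control cultures reached saturation at 30 °C; 1 = growth at the plate median or of vehicle wells; lower values mean less growth of the strain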
Conditions: S. cerevisiae deletion strains, growth OD

Measured: normalized growth

CCC(C)n1ncn(-c2ccc(N3CCN(c4ccc(OC[C@H]5CO[C@](Cn6cncn6)(c6ccc(Cl)cc6Cl)O5)cc4)CC3)cc2)c1=O (stereo not given in full)
active: locus YHR030C, strain SLT2, stronger effect = lower value 0.104 | locus YHR079C, strain IRE1, stronger effect = lower value 0.19 | locus YJL095W, strain BCK1, stronger effect = lower value 0.112 | locus YJR066W, strain TOR1, stronger effect = lower value 0.0832 | locus YLR113W, strain HOG1, stronger effect = lower value 0.187 | locus YNL183C, strain NPR1, stronger effect = lower value 0.183 | locus YOR231W, strain MKK1, stronger effect = lower value 0.177 | locus YPL256C, strain CLN2, stronger effect = lower value 0.188

CC(=O)N1CCN(c2ccc(OC[C@H]3CO[C@](Cn4ccnc4)(c4ccc(Cl)cc4Cl)O3)cc2)CC1
active: locus YAL013W, strain DEP1, stronger effect = lower value 0.0911 | locus YAL040C, strain CLN3, stronger effect = lower value 0.208 | locus YCL061C, strain MRC1 (second series), stronger effect = lower value 0.0612 | locus YDR363W, strain ESC2, stronger effect = lower value 0.103 | locus YER002W, strain NOP16, stronger effect = lower value 0.137 | locus YGR078C, strain PAC10, stronger effect = lower value 0.139 | locus YGR229C, strain SMI1, stronger effect = lower value 0.0746 | locus YJR075W, strain HOC1, stronger effect = lower value 0.0931 | locus YMR263W, strain SAP30, stronger effect = lower value 0.588 | locus YNL128W, strain TEP1, stronger effect = lower value 0.16 | locus YNL153C, strain GIM3, stronger effect = lower value 0.14 | locus YNL175C, strain NOP13, stronger effect = lower value 0.133 | locus YNL197C, strain WHI3, stronger effect = lower value 0.147 | locus YNL224C, strain SQS1, stronger effect = lower value 0.18 | locus YNL322C, strain KRE1, stronger effect = lower value 0.0931 | locus YOR083W, strain WHI5 (second series), stronger effect = lower value 0.175 | locus YPL055C, strain LGE1, stronger effect = lower value 0.104
